Only some compounds are listed: those with a hit (about 2.7% of all), similar ones and a draw of the others.
ALOX12 inh = ALOX12 (human) lipoxygenase inhibition; purified 12hLO, xylenol orange hydroperoxide absorbance; Potency, µM (doses to about 108 µM), most hits filed as inhibitors; actives 1.1% (n = 580,000); AID 1671190
Target sequence (P18054 whole entry, looked up): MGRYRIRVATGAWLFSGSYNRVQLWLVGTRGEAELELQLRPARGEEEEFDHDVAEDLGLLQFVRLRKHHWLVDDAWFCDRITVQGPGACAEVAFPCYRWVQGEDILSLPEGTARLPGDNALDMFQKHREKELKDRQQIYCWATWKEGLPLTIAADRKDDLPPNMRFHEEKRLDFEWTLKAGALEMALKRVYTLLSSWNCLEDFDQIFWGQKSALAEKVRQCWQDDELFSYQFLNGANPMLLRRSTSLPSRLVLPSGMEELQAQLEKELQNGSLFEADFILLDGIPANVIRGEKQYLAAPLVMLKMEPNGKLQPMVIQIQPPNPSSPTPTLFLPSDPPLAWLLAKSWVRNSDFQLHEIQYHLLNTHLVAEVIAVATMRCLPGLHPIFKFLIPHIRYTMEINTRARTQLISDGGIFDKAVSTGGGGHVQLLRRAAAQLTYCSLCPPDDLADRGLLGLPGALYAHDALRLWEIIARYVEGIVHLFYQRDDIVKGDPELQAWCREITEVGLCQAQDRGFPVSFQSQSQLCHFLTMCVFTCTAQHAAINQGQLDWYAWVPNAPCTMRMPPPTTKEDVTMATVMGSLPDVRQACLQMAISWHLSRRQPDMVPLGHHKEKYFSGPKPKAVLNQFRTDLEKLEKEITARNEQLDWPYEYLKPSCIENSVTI
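Hydroperoxide product was detected by ferrous iron/xylenol orange as the 573 to 405 nm absorbance ratio. Arachidonic acid at 40 uM (final) was turned over for 30 min at room temperature by 150 nM human 12hLO, pH 7.0 Hepes buffer, after 15 min compound preincubation.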
A549 viability = A549 cytotoxicity, counter-screen for Nrf2 inhibitors. A549 ARE-Fluc cells, CellTiter-Fluor viability, 18-24 h. Potency, µM (top dose mostly 46 µM), actives largely listed as inhibitors. actives 0.16% (n = 390,000). AID 504648
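A549 ARE-Fluc cells in 5% FBS OPTI-MEM, 5000 cells/well, rested 2 h then exposed to compounds in concentration-response for 18-24 h at 37 °C. Viability by CellTiter-Fluor fluorescence (Ex 405/Em 525) after 30 min; luciferase luminescence (BugLite, 15 min, RT) read afterwards.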
Nrf2 block = inhibitors of Nrf2 signaling | A549 ARE-Fluc reporter, luciferase luminescence, 18-24 h | Potency, µM (highest dose often 46 µM), hits mostly inhibitors | actives 2.1% (n = 360,000) | AID 504444; note: nearly all actives have a fitted effect of over 60% in size
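Reporter: ARE-Fluc in A549. Exposure: 18-24 h, 37 °C, 5% CO2, 5% FBS OPTI-MEM. Readouts: fluorescent cytotoxicity (CellTiter-Fluor), then luminescent Nrf2 signal after BugLite.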
Nrf2 ARE act = activators of Nrf2 (ARE) signaling; AREc32 ARE-luciferase reporter (MCF7-derived line), luminescence, 24 h; actives 0.31% (n = 410,000); Potency, µM (top dose mostly 46.1 µM), most hits filed as activators; note: nearly all actives have a fitted effect of over 65% in size
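Reporter line AREc32 (ARE-Fluc), seeded overnight in OPTI-MEM with 5% FBS; compound pin-transferred, 24 hr at 37 deg C, 5% CO2; luminescent read-out.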
LDHA inh = LDHA (human) enzyme inhibition; P00338; purified LDHA, NADH/diaphorase-resazurin fluorescence; active compounds read low; activity change, % (values are at about 110 or 230 µM); actives 0.15% (n = 480,000); AID 1347041; in the data active = activity change below about -30%; inconclusive = mostly about -25% to -30%
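LDH5 2 nM; NADH 0.06 mM, pyruvate 0.2 mM; 200 mM Tris pH 7.4, EDTA, Tween-20; 5 min RT. Detection: diaphorase 0.133 mg/mL + resazurin 37 µM, fluorescence ex540/em590 at 0 and 20 min; normalized to enzyme-free and DMSO wells.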
ERG Ets-DNA blk = blocks human ERG Ets domain binding to DNA | P11308 | actives 0.028% (n = 370,000) | Potency, µM (series often up to 76.9 µM), most hits filed as inhibitors | AID 624246 | fluorescence polarization, His-ERG Ets domain / labelled DNA; active = well fitted inhibition curve with a large enough effect in the polarisation, with a control signal flat; inconclusive = small, poorly fitted or top-dose-only effect, or effect the other way, or a change in a side signal; inactive = no such curve, though single readings can be large or run the other way; the % refers to the polarisation;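 note: polarization taken with two DNA probes labelled with fluorescein and Texas red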
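His-tagged ERG Ets domain (1 uM in the protein solution; 300mM KCl, 50mM Tris-HCl, 1mM EDTA, 1mM DTT, pH 7.5) received compound, then a probe mix of 5 nM fluorescein-DNA and 100nM Texas-615-DNA. Fluorescence polarization was read for both dyes.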
A number is an active result; i = inactive; ? = inconclusive; nt = no result given; ! = a repeat was not active; [ ] = remark or other dose. Unless noted, calls come from the whole dose curve; as a rule, active = well fitted curve in the direction sought with a large enough effect; inconclusive = small, poorly fitted or top-dose-only effect, or another doubt; inactive = no such curve, though single readings can be large; an effect the other way counts as inactive or inconclusive.

SMILES	ALOX12 inh	A549 viability	Nrf2 block	Nrf2 ARE act	LDHA inh	ERG Ets-DNA blk
CC(C)(C)OC(=O)CNC(=O)c1nc[nH]c1C(=O)NCc1ccc(CNC(=O)OC(C)(C)C)cc1	i	i	i	i	i	i
O=[N+]([O-])c1cc(CN2CCN(c3ccccc3)CC2)c(O)c2ncccc12	?	?	2.59µM	i[9.22 µM]	i	i
NC(=O)c1ccc(NC(=O)COC(=O)C2(c3cccc(F)c3)CCCC2)cc1	i	i	i	i	i	i
CC(C)c1ccc2oc(-c3cc(N)ccc3O)nc2c1	?	i	?	?	i	i
CCN1CCc2c(sc(NC(=O)c3ccc(S(=O)(=O)N(CC)c4ccccc4)cc3)c2C(N)=O)C1	?	23.1µM	16.4µM	i	i	i
COc1ccc(Cn2c3ccc(OC)cc3c3nc4ccccc4nc32)cc1	?	i	i	i	i	i
CC(=O)Nc1ccc(S(=O)(=O)NNc2cccc(C)c2)cc1	2µM	i	i	i	i	i
Cc1ccc(-c2nc3ccc(Br)cn3c2Cc2ccsc2)cc1	3.2µM	nt	nt	i	i	nt
O=C(Cn1nc(C(=O)O)c2ccccc2c1=O)Nc1cccc(Cl)c1	?	nt	nt	nt	i	nt
C=CCn1c(COc2cccc(C)c2C)nnc1SCC(=O)N1CCN(c2ccccc2)CC1	?	?	16.4µM	i	i	i
N#Cc1cc2sc3nnc(-c4ccncc4)n3c2cc1C#N	i	i	6.51µM	?	i	i
Oc1cccc(Nc2nc(-c3ccccc3)nc3ccccc23)c1	39.8µM!	i	i	i	i	i
CC(C)NCC1(COc2ccccc2)C[C@@H](O)[C@@H](O)C1 (stereo partly drawn)	i	nt	nt	nt	nt	nt
CCCNC(=O)c1nnsc1S(=O)(=O)c1ccc(Cl)cc1	i	?	23.1µM	i	i	i
CCC(=O)Nc1c(S(=O)(=O)c2ccccc2)c2nc3ccccc3nc2n1C(C)c1ccccc1 (stereo not drawn)	i	i	18µM	i	i	i
COc1cc(C2C(C(=O)Nc3ccc(C)cc3C)=C(C)Nc3nc(SCc4ccccc4)nn32)cc(OC)c1OC (stereo not drawn)	i	i	i	i	i	i
COc1cc(/C=C/C(=O)c2cc3ccccc3oc2=O)cc(OC)c1OC	?	nt	nt	nt	i	nt
CC[n+]1c(C)ccc2cc(C)ccc21	5.6µM	nt	nt	nt	i	nt
Cc1nnc(NC(=O)CSc2ncnc3c2cnn3-c2ccccc2C)s1	i	i	?	i	i	nt
O=C(NCC1CCCO1)c1ccc(COc2ccc(Br)cc2)cc1 (stereo not drawn)	i	i	16µM	i	i	i
CC(C)NC(=O)c1ccc(-n2c(-c3ccccc3)cc3c2CCCC3)cc1	i	i	i	?	i	i
CCN(CC)CCOc1ccc2c(c1)C(=O)c1cc(OCCN(CC)CC)ccc1-2	22µM!	nt	nt	nt	nt	nt
CC(C)(C)c1nnc(NC(=O)CS(=O)(=O)Cc2ccccc2)s1	40µM!	i	i	i	i	i
Nc1ccn(Cc2cccc(F)c2)n1	i	i	i	i	i	i
C=CCNC(=O)NC(=O)CN1CCC(Cc2ccccc2)CC1	i	nt	nt	nt	i	nt
Cc1cccc(COCC(CC(C)C)N2CCN(C(=O)c3ccc(C(C)(C)C)cc3)CCC2=O)c1 (stereo not drawn)	i	?	23.1µM	i	i	i
N#Cc1c(-c2ccc(Cl)cc2)cc(-c2ccccc2)nc1SCC(=O)O	11.2µM	i	?	i	i	i
O=C(/C=C/c1cccc(Cl)c1Cl)c1ccc(OC(F)F)cc1	?	nt	nt	nt	i	nt
COC(=O)c1c(C)sc(-c2c(-c3ccc4c(c3)OCCO4)[nH]c3c2c(=O)n(C)c(=O)n3C)c1O	i	i	i	i	i	i

Bioassay records from PubChem.
